Test results taken from PubChem BioAssay.
Active and inactive are the calls of the source. How the calls were made is not given here.

Each molecule was assayed against Pantothenate synthetase (Mycobacterium tuberculosis (strain ATCC 25618 / H37Rv)) (UniProt P9WIL5) (assay: Coupled enzyme confirmation of inhibitors against recombinant Mtb PanC (AID 375;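 further: 0% = full reaction with vehicle and 100% = no enzyme background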)). Settings: coupled enzyme assay; at 10 µM, stronger effect = higher value.
Chain of Pantothenate synthetase (Mycobacterium tuberculosis (strain ATCC 25618 / H37Rv)) (P9WIL5 whole entry, looked up): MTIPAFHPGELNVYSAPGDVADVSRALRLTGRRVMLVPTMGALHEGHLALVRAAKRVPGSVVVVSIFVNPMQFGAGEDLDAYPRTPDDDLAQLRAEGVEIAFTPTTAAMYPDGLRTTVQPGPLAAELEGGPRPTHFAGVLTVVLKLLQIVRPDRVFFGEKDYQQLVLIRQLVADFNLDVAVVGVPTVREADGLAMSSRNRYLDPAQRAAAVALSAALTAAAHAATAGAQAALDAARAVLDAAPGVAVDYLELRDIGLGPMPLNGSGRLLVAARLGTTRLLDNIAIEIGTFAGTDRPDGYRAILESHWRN
With `Cc1ccc(C2CC(c3cccc(Br)c3)Nc3nnnn32)cc1` (stereo not given) the inhibition was 1% (inactive). For `O=c1c[n+]([O-])c2ccccc2n1OCc1c(F)cccc1F`, the inhibition was 4% (inactive). In the case of `O=S(=O)(NCCc1ccccn1)c1cccs1`, the inhibition is reported as 3% (inactive). `C=CCOc1ccc(C2/C(=C(\O)c3c(C)[nH]c(C(=O)OC)c3C)C(=O)C(=O)N2CCN(C)C)cc1` (stereo not given) was tested, and the inhibition was 0% (inactive). For `COc1ccc(NC(=O)C2CCCN(S(=O)(=O)c3cccc4cccnc34)C2)cc1OC` (stereo not given), the inhibition was 0% (inactive). With `O=C(NCC(c1cccnc1)N1CCN(c2ccc(F)cc2)CC1)OCc1ccccc1` (stereo not given) the inhibition was 0% (inactive). In the case of `CCCn1cnc2c(c1=O)c1nc3ccccc3nc1n2Cc1ccccc1OC`, the inhibition is reported as 0% (inactive). `CCC1(c2ccc(F)cc2)NC(=O)N(CC(=O)c2ccc[nH]2)C1=O` (stereo not given) was tested, and the inhibition was 0% (inactive). `CC(C)(C)NC(=O)Cn1nnc(-c2cccs2)n1` was tested, and the inhibition was 5% (inactive). For `CC(C)N(O)C(=O)NC(C)(C)C`, the inhibition was 6% (inactive). `COc1ccc(-n2c(Cc3cccn3C)nnc2SCC(=O)NCC2CCCO2)cc1` (stereo not given) was tested, and the inhibition was 11% (inactive). With `CCn1c(=S)sc2nc(C)sc21` the inhibition was 1% (inactive). In the case of `CC(C)NC(=O)Nc1cccs1`, the inhibition is reported as 9% (inactive). `CCOc1ccc(CCNc2nc3c(c(=O)n(C)c(=O)n3C)n2CC)cc1OCC` was tested, and the inhibition was 0% (inactive). With `COc1ccccc1NC(=O)Cc1noc(CSc2cc(C)c3ccccc3n2)n1` the inhibition was 0% (inactive). For `Cc1noc(C)c1COc1cccc(C(=O)Nc2ccc(C#N)cc2)c1`, the inhibition was 0% (inactive). In the case of `CC(C)Cc1nnc(NC(=O)CCC(=O)N2CCOCC2)s1`, the inhibition is reported as 0% (inactive). For `O=c1[nH]c2cc3c(cc2cc1C(c1nnnn1C1CCCCC1)N1CCSCC1)OCCO3` (stereo not given), the inhibition was 4% (inactive). With `Cc1[nH]c(=O)[nH]c(=O)c1S(=O)(=O)Nc1ccc(Oc2ccccc2)cc1` the inhibition was 6% (inactive). With `Cc1ccc(S(=O)(=O)N(CC(=O)N2CCOCC2)CC(=O)N2CCOCC2)cc1` the inhibition was 0% (inactive). With `O=C(c1cc2nc(-c3ccco3)cc(C(F)(F)F)n2n1)N1CCN(c2ccccn2)CC1` the inhibition was 6% (inactive). `CC1(C)CC(=O)CC(C2(O)C(=O)N(Cc3ccccc3)c3ccccc32)O1` (stereo not given) was tested, and the inhibition was 0% (inactive). `COC(=O)c1cc(=O)nc2sc(-c3cccs3)nn12` was tested, and the inhibition was 8% (inactive). `COc1cc2c(c(OC)c1)C(c1ccncc1)CC(=O)N2` (stereo not given) was tested, and the inhibition was 0% (inactive). In the case of `COc1cccc(CNC(=O)C2CCN(c3cnccn3)CC2)c1`, the inhibition is reported as 0% (inactive). With `CC(=O)c1nnn(-c2nc(N3CCCC3)nc(N(c3ccccc3)c3ccccc3)n2)c1C` the inhibition was 0% (inactive). With `CC(C)(C)n1nnnc1CN(Cc1ccco1)Cc1cc2cc3c(cc2[nH]c1=O)OCO3` the inhibition was 0% (inactive). For `COC(=O)NCC(c1cccnc1)N1CCOCC1` (stereo not given), the inhibition was 0% (inactive). With `CCOC(=O)c1ccc2[nH]c3c(c2c1)CCCCC3=O` the inhibition was 0% (inactive). With `COCCNC(=O)CN(C)S(=O)(=O)c1ccc(Br)cc1` the inhibition was 0% (inactive). In the case of `N#Cc1c(/N=C/c2cccs2)sc2c1CCCCC2`, the inhibition is reported as 0% (inactive). In the case of `COc1cc(NC(=O)c2cc(CC(C)C)on2)c(OC)cc1Cl`, the inhibition is reported as 5% (inactive). For `Cc1cccc(NC(=O)C2CCCN(C(=O)Nc3ccccc3)C2)c1C` (stereo not given), the inhibition was 2% (inactive). With `CC(=O)C1=C(O)C(=O)N(Cc2ccco2)C1c1ccc2c(c1)OCO2` (stereo not given) the inhibition was 3% (inactive). With `COc1ccc(CCNC(=O)CC2COc3ccccc3O2)cc1OC` (stereo not given) the inhibition was 0% (inactive). In the case of `N#CCc1nc2c3c4c(sc3ncn2n1)CCCC4`, the inhibition is reported as 7% (inactive). `O=C(CN1C(=O)CC(c2ccco2)Sc2ccccc21)Nc1ccccc1F` (stereo not given) was tested, and the inhibition was 0% (inactive). For `O=C(CN1C(=O)c2ccccc2S1(=O)=O)NCc1ccccc1Cl`, the inhibition was 0% (inactive). In the case of `O=C(O)C(c1ccccc1)N1CCCC1` (stereo not given), the inhibition is reported as 0% (inactive). With `CCOc1ccc(OCC)c(NC(=O)CCCN2C(=O)c3cccnc3C2=O)c1` the inhibition was 0% (inactive).
